Laboratory results from PubChem BioAssay AID1851 (National Center for Advancing Translational Sciences (NCATS), 2009).
The campaign covered roughly 16,000 compounds. About 5,700 (36%) were called active. Another 24% or so got no clear call; they are omitted. The list shows a part of the results. Values without a mark were called inactive. Calls come from the whole dose curve; as a rule, active = well fitted curve in the direction sought with a large enough effect; inconclusive = small, poorly fitted or top-dose-only effect, or effect the other way; inactive = no such curve, though single readings can be large or run the other way.

What follows are molecules tested against Cytochrome P450 1A2 (Homo sapiens) (UniProt P05177) (assay: Cytochrome panel assay with activity outcomes). Settings: recombinant CYP, pro-luciferin dealkylation, luminescence, p450-cyp1a2; series mostly up to 57.1 µM.
Sequence of Cytochrome P450 1A2 (Homo sapiens) (P05177 whole entry, looked up): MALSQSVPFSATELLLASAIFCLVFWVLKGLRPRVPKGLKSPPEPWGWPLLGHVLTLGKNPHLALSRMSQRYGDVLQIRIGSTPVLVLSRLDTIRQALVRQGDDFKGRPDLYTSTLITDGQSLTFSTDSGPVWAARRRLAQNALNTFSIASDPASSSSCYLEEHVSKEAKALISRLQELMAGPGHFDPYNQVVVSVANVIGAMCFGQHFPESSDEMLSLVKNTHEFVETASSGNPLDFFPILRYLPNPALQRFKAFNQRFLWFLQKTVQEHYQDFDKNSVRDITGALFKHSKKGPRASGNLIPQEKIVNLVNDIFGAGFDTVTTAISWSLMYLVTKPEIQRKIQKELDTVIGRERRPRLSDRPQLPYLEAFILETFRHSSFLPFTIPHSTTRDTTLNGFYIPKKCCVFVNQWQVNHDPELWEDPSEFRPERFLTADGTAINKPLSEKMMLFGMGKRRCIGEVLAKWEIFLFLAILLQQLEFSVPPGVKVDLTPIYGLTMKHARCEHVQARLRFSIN
% is set by controls: 0 for no effect and ±100 for the full control effect.

| SMILES | AC50 | activity, negative = inhibition |
| --- | --- | --- |
| Cc1ccc(C)c(-c2cc(C(=O)NCc3cccs3)c3ccccc3n2)c1 | 2240 nM (active) |  |
| CO[C@@H]1COC(=O)[C@@H](CCSC)NC(=O)C/C=C\[C@@H](C)COC(=O)[C@H](C)NC(=O)C/C=C\[C@H]1C |  | -5.08% [at 11.4 µM] |
| CN(C)C(=O)CSC1c2ccccc2C(=O)N1c1ccccc1 (stereo not drawn) | 12600 nM (active) |  |
| C/C(=N\Nc1nnc(-c2ccccc2)c(-c2ccccc2)n1)c1cccc([N+](=O)[O-])c1 | 3550 nM (active) |  |
| O=C1CC(N2CCN(CCc3ccccn3)CC2)C(=O)N1c1ccc(Cl)cc1 (stereo not drawn) | inactive |  |
| Cc1ccc(CS(=O)(=O)CCC(=O)NCc2ccccn2)cc1 | inactive |  |
| CCOC(=O)c1c(-c2cccc(C)c2)csc1NC(=O)c1c(-c2ccccc2)noc1C | inactive |  |
| Cc1ccc(S(=O)(=O)N(CC(=O)N2CCN(c3ccc(F)cc3)CC2)C2CCCCC2)cc1 | inactive |  |
| Cc1cc(C)c2c(N)c3ccccc3nc2n1 | 2240 nM (active) |  |
| C/C(=C\C1CCCCC1)C(NC(=O)c1ccc(C(F)(F)F)cc1)c1ccc(-c2ccccc2)cc1 (stereo not drawn) | inactive |  |
| CCc1nc(SCC(=O)N2CCCc3ccccc32)c2oc3ccccc3c2n1 | 1260 nM (active) |  |
| CCOC(=O)c1c(NC(=O)/C=C/c2ccc3c(c2)OCO3)sc(C)c1C | inactive |  |
| Oc1cc(O)c2c(c1)O[C@H](c1ccc(O)c(O)c1)[C@H](O)C2 | inactive |  |
| O=c1cc(N2CCCCC2)c(-c2ccccc2)nn1Cc1ccccc1Cl | 1260 nM (active) |  |
| CCOC(=O)c1[nH]c2cc(OC)c(OC)cc2c1NC(=O)c1ccc2c(c1)OCO2 | 2240 nM (active) |  |
| Cn1c(=O)c2[nH]c([C@@H]3CC(=O)C[C@H](c4nc5c([nH]4)c(=O)n(C)c(=O)n5C)N3)nc2n(C)c1=O |  | -18.2% [at 2.29 µM] |
| COc1ccc2[nH]cc(C=O)c2c1 | 7080 nM (active) |  |
| CO[C@H]1COC(=O)[C@H](C)COC(=O)[C@@H](Cc2ccccc2)NC(=O)C/C=C\[C@H]1C |  | -3.2% [at 11.4 µM] |
| N/C(CC/C(N)=N/O)=N\O |  | -17.8% [at 11.4 µM] |
| COc1ncc2nc(CCc3ccccc3)c(=O)n(C3CC3)c2n1 | 3160 nM (active) |  |

| SMILES | AC50 | activity, negative = inhibition |
| --- | --- | --- |
| CCOC(=O)C(=Cc1ccc(F)cc1)C(=O)OCC | 25100 nM (active) |  |
| Cc1cc(C)c2c(-n3cccc3)n[nH]c2n1 | 3550 nM (active) |  |
| C/C(=C\C(=O)c1ccc(Cl)cc1)NCc1ccc2c(c1)OCO2 | 1000 nM (active) |  |
| CC1(C)O[C@H]2O[C@@H]([C@H](O)CON3C(=O)c4ccccc4C3=O)[C@H](O)[C@H]2O1 |  | -10.7% [at 11.4 µM] |
| O=C(O)NCc1ccccc1 (tested in a mixture with another compound) | 3160 nM (active) |  |
| CCCCN1C(=O)CC(Sc2ccccc2C(=O)O)C1=O (stereo not drawn) | inactive |  |
| CCOc1ccc(N(CC(=O)NCc2ccc(OC)cc2)S(=O)(=O)c2c(C)noc2C)cc1 | inactive |  |
| Nc1ccc2[nH]cc(CCC(=O)O)c2c1 |  | -8.18% [at 11.4 µM] |
| O=C1c2ccccc2CC[C@H]1CNCCc1ccc(O)cc1 | 20000 nM (active) |  |
| COc1ccccc1CN1CCCC2(CCN(S(C)(=O)=O)CC2)C1 | inactive |  |
| COCCCNC(=O)/C=C/c1cccc(Cl)c1 | 6310 nM (active) |  |
| O=C(/C=C/c1cccc(Cl)c1)Nc1ccncc1 | 2000 nM (active) |  |
| COc1ccccc1-c1nc(NCc2cnc(C)cn2)c2ccccc2n1 | 5010 nM (active) |  |
| O=C(CSc1ccc(Cl)cc1)Nc1cccc(-c2nc3ncccc3o2)c1 | 8910 nM (active) |  |
| COCC(=O)N1CCC2(CCCN(Cc3nccs3)C2)CC1 | inactive |  |
| C/C(CC(=O)NCCCN1CCOCC1)=N\NC(=O)COc1ccc(Cl)cc1 | 2510 nM (active) |  |
| CN[C@]1(C)[C@H]2CC[C@@H](C2)C1(C)C | inactive |  |
| CC(CCc1ccccc1)NC(=O)C(=O)NCCO (stereo not drawn) | inactive |  |
| O=C(COc1ccc([N+](=O)[O-])cc1)Nc1ccc(C(=O)NCc2cccnc2)cc1 | inactive |  |
| O=C(CN1CCN(S(=O)(=O)c2ccc(F)cc2)CC1)Nc1ccc(Cl)c(C(F)(F)F)c1 | inactive |  |

| SMILES | AC50 | activity, negative = inhibition |
| --- | --- | --- |
| COc1ccccc1CN1CCCC2(CCNCC2)C1 | inactive |  |
| COc1ccc(/C=N/NC(=O)c2cccc([N+](=O)[O-])c2)cc1OS(=O)(=O)c1ccc(C)cc1 | inactive |  |
| CN(CCCNC(=O)C1CCC(=O)N1Cc1ccccc1Cl)c1ccccc1 (stereo not drawn) | inactive |  |
| O=C(/C=C\c1ccc(O)c(O)c1)O[C@@H]1C[C@](O)(C(=O)O)C[C@@H](O)[C@@H]1O |  | 4.71% [at 25.6 µM] |
| N#C/C(=C\c1cn[nH]c1-c1ccccc1)C(=O)NC1CCCCCC1 | 11200 nM (active) |  |
| COCCNc1nc(-c2cccc(NS(C)(=O)=O)c2)nc2ccccc12 | 3160 nM (active) |  |
| CSc1ccccc1NC(=O)CSCc1ccc(C)cc1 | 7080 nM (active) |  |
| CN(C)CCn1c(CO)nc2c1c(=O)n(C)c(=O)n2C |  | -6.02% [at 11.4 µM] |
| CCCCCCCCn1cc(C(C)=O)c(=O)[nH]c1=O | 15800 nM (active) |  |
| N#CCCn1c(=O)c(-c2ccc(Cl)cc2)nc2cnc(Oc3cccc(Cl)c3)nc21 | inactive |  |
| O=C(CCc1ccc(S(=O)(=O)NC2CCCCC2)cc1)N(Cc1ccccc1)Cc1ccccc1 | 1580 nM (active) |  |
| Clc1ccc(-c2nnc(-c3cccc4ccccc34)o2)cc1Cl | 2000 nM (active) |  |
| Cc1ccc(N2C(=O)c3n[nH]c(C)c3C2c2ccccn2)cc1 (stereo not drawn) | inactive |  |
| N#CCCn1c(=O)c(-c2ccc(F)cc2)nc2cnc(OCc3ccccc3)nc21 | 1580 nM (active) |  |
| CCC(=O)Nc1ccc(/C(C)=N\NS(=O)(=O)c2ccc(C)cc2)cc1 | 25100 nM (active) |  |
| CN(C)C(=O)c1ccc(-c2nccc(NCc3cccnc3)n2)cc1 | 15800 nM (active) |  |
| CCN=C(Nc1ccc(Cl)cc1)c1cccnc1 | inactive |  |
| CS(=O)(=O)Nc1cccc(-c2nc(NCc3ccccc3)c3ccccc3n2)c1 | 2510 nM (active) |  |
